# Key:
# Test in all cases: DAPPL (digital affinity profiling via proximity ligation, sequencing); 10 mM Tris-HCl pH 7.5, 50 mM NaCl, 1 mM DTT, 4% glycerol, room temperature, 30 min; GST-TFs on glutathione beads, 16-mer random dsDNA library, 0.1% formaldehyde crosslink after washing; high values mean tight binding
# [1] = biological target: T1, FEV (Homo sapiens, UniProt Q99581 1-238); conditions: protein: recombinant; tags: N-terminal GST; dsDNA, one strand shown
# T1 sequence: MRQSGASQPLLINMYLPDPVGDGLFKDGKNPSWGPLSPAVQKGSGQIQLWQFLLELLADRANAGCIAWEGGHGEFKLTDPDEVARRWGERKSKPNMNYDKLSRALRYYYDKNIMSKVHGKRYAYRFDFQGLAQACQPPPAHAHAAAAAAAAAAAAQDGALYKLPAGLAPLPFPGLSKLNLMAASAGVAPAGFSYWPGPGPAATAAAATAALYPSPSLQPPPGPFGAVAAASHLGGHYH
# How it was run: (§1)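 Each value of binding signal is a hexamer's read frequency for a factor divided by the same hexamer's frequency in the tag-only sample. Barcoded, bead-captured GST fusions of human transcription factors made in yeast were pooled with that sample and incubated with 200 nmole of a random double-stranded 16-mer DNA library in Tris/NaCl/DTT/glycerol buffer at room temperature for 30 min. Washing, 0.1% formaldehyde crosslinking, proximity ligation, PCR and Illumina NextSeq500 sequencing followed.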
# [2] = biological target: ETV5 (Homo sapiens, UniProt P41161 1-510); conditions: protein: recombinant; tags: N-terminal GST; dsDNA, one strand shown
# Chain of ETV5 (P41161 whole entry): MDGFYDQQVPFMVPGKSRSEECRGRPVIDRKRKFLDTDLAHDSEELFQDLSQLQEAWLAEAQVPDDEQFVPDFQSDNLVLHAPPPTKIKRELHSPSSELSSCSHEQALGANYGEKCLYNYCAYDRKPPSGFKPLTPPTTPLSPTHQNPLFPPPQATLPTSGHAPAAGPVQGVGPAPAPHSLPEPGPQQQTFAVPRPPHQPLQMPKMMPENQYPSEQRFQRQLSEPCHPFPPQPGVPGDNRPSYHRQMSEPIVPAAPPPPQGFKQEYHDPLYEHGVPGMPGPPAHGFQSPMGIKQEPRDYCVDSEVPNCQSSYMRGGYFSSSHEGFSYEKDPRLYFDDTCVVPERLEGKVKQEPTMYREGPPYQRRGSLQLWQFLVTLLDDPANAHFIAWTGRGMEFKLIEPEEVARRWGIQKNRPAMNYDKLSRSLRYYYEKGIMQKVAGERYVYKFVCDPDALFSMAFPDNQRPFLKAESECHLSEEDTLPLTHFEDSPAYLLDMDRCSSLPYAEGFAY
# How it was run: as §1
# [3] = biological target: HSF1 (Homo sapiens, UniProt Q00613 1-529); conditions: protein: recombinant; tags: N-terminal GST; chain copies: 3; dsDNA, one strand shown
# Chain of HSF1 (Q00613 whole entry): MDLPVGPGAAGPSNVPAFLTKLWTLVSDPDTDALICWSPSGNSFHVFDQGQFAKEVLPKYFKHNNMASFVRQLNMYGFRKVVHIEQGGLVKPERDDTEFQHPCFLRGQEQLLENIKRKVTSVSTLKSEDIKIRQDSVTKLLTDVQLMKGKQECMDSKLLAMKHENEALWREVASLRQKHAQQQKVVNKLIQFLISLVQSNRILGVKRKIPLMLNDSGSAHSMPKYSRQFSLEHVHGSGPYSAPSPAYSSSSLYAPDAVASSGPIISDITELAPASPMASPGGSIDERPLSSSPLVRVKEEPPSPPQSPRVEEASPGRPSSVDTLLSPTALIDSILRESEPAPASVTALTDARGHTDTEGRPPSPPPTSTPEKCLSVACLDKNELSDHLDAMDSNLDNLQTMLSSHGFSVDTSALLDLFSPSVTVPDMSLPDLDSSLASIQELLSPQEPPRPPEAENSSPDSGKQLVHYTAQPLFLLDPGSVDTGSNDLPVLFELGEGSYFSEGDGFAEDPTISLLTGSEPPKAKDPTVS
# How it was run: as §1
# [4] = biological target: T2, SPIC (Homo sapiens, UniProt Q8N5J4 1-248); conditions: protein: recombinant; tags: N-terminal GST; dsDNA, one strand shown
# T2 sequence: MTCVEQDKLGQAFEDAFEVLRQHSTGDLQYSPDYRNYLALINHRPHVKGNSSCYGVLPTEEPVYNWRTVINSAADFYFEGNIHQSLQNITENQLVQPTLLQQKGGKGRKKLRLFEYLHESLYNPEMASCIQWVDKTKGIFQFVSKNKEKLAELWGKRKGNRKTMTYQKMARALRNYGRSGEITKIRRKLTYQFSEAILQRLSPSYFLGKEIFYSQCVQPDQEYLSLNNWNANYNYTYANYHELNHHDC
# How it was run: as §1
# [5] = biological target: ELF4 (Homo sapiens, UniProt Q99607 1-663); conditions: protein: recombinant; tags: N-terminal GST; dsDNA, one strand shown
# Chain of ELF4 (Q99607 whole entry): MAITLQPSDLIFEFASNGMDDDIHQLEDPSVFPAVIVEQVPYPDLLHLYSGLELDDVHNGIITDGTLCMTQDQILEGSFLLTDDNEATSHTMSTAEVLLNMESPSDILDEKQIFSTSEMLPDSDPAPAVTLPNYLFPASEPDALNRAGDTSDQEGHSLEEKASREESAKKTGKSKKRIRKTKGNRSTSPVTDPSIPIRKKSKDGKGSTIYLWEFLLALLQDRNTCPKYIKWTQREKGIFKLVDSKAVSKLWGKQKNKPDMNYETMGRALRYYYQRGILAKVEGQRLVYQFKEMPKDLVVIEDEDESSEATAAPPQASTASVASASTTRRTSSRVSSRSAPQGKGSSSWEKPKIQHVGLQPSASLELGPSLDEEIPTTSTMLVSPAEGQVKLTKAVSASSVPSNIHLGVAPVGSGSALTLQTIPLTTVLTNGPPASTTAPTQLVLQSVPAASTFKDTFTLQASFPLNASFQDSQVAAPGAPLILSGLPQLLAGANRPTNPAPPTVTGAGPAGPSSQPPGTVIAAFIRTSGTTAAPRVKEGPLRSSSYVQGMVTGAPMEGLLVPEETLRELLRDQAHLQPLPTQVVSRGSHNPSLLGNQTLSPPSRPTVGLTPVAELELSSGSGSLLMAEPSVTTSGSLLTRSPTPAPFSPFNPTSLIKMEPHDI
# How it was run: as §1
# [6] = biological target: T3, ELK4 (Homo sapiens, UniProt P28324-2 1-405); conditions: protein: recombinant; tags: N-terminal GST; dsDNA, one strand shown
# T3 sequence: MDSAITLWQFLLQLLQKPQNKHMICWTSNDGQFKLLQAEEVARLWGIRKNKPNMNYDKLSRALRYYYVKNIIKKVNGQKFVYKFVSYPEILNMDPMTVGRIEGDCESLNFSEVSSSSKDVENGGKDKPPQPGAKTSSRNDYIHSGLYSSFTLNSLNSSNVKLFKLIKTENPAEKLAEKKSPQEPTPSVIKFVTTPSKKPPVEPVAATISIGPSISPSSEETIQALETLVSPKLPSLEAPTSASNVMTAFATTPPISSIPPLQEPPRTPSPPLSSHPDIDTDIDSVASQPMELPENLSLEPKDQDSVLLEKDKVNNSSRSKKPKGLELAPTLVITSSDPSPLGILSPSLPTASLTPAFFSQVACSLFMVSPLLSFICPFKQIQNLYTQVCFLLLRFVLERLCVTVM
# How it was run: as §1
# [7] = biological target: T4, ETV2 (Homo sapiens, UniProt O00321 1-342); conditions: protein: recombinant; tags: N-terminal GST; dsDNA, one strand shown
# T4 sequence: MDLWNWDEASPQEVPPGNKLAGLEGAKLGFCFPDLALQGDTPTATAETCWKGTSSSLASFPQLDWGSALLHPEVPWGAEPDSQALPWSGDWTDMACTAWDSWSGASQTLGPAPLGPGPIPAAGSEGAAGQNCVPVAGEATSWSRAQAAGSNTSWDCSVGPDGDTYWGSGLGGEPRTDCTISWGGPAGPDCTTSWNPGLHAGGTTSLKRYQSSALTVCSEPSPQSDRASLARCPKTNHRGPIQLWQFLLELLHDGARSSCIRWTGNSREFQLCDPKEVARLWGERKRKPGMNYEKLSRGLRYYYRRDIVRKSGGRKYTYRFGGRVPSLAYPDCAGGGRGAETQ
# How it was run: as §1
# [8] = biological target: T5, ELF3 (Homo sapiens, UniProt P78545 1-371); conditions: protein: recombinant; tags: N-terminal GST; dsDNA, one strand shown
# T5 sequence: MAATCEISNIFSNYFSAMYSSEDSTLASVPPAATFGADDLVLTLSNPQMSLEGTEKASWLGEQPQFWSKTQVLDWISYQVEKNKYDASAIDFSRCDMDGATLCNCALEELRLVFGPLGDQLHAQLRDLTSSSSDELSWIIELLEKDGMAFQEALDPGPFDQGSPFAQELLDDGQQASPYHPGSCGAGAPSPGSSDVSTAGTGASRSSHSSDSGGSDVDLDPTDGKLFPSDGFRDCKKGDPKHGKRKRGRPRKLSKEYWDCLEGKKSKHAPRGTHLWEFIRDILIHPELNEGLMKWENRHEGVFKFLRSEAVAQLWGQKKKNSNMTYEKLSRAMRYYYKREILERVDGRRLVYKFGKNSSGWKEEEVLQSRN
# How it was run: as §1
# [9] = biological target: CRX (Homo sapiens, UniProt O43186 1-299); conditions: protein: recombinant; tags: N-terminal GST; dsDNA, one strand shown
# Chain of CRX (O43186 whole entry): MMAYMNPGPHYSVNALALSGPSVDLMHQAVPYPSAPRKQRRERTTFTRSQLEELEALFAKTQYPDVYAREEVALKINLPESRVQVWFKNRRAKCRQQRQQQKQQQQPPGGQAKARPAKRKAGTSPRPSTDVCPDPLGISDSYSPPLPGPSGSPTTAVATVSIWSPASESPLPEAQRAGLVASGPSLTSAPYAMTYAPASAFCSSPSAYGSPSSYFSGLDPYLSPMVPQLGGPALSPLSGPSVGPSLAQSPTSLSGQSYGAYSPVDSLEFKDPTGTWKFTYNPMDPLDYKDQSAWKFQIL
# How it was run: as §1
# [10] = biological target: ETV1 (Homo sapiens, UniProt P50549 1-477); conditions: protein: recombinant; tags: N-terminal GST; dsDNA, one strand shown
# Chain of ETV1 (P50549 whole entry): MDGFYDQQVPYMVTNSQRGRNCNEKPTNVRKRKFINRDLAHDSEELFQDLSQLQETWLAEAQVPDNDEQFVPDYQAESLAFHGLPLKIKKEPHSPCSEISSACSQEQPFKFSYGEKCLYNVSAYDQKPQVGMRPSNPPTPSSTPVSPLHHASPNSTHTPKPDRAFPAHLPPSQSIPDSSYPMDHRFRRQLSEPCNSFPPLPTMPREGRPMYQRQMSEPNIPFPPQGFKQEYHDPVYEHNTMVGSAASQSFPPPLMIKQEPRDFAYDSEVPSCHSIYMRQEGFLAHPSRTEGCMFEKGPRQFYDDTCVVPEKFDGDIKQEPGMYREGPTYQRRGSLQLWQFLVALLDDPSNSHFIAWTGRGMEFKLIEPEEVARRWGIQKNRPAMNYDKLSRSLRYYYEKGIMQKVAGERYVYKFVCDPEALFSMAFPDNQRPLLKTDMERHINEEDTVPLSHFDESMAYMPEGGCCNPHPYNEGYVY
# How it was run: as §1
# [11] = biological target: T6, ERF (Homo sapiens, UniProt P50548 1-548); conditions: protein: recombinant; tags: N-terminal GST; dsDNA, one strand shown
# T6 sequence: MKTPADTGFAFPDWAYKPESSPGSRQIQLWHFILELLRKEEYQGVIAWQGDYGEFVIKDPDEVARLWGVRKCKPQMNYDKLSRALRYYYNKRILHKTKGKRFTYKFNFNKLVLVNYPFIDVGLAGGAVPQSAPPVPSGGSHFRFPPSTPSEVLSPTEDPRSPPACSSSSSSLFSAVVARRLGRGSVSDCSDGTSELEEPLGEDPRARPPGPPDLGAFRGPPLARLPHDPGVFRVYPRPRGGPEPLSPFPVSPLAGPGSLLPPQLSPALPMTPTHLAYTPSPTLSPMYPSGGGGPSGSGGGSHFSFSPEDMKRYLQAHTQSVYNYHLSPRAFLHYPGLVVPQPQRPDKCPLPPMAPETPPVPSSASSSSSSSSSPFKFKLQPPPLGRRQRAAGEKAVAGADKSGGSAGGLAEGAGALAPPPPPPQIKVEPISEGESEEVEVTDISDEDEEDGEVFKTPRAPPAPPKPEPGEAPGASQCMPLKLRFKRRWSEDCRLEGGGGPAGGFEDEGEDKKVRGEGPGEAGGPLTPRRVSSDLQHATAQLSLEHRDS
# How it was run: as §1
# [12] = biological target: T7, ETV3L (Homo sapiens, UniProt Q6ZN32 1-361); conditions: protein: recombinant; tags: N-terminal GST; dsDNA, one strand shown
# T7 sequence: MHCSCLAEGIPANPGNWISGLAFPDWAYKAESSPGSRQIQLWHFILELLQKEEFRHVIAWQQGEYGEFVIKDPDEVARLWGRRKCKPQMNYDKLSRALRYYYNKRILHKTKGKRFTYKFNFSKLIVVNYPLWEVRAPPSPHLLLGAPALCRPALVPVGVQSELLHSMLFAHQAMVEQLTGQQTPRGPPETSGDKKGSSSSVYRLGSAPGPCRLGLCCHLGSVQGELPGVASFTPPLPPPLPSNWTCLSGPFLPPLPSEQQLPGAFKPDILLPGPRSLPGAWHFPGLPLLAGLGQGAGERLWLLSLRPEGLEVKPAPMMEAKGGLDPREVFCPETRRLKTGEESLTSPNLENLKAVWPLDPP
# How it was run: as §1
# [13] = biological target: T8, ETS2 (Homo sapiens, UniProt P15036 1-469); conditions: protein: recombinant; tags: N-terminal GST; dsDNA, one strand shown
# T8 sequence: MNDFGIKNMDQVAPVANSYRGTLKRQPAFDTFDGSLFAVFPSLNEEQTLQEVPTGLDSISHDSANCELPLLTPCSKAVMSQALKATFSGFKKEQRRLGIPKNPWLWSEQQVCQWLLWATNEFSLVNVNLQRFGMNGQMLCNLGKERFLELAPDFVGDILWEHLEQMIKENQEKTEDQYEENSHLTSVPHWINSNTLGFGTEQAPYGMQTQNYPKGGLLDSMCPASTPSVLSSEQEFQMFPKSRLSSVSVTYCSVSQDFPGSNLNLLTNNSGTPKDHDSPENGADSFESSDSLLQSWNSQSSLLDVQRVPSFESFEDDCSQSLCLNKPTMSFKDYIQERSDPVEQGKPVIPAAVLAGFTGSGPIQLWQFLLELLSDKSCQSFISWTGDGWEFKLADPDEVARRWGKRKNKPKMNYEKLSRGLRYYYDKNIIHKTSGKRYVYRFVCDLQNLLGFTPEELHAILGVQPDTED
# How it was run: as §1
# [14] = biological target: T9, SPDEF (Homo sapiens, UniProt O95238 1-335); conditions: protein: recombinant; tags: N-terminal GST; dsDNA, one strand shown
# T9 sequence: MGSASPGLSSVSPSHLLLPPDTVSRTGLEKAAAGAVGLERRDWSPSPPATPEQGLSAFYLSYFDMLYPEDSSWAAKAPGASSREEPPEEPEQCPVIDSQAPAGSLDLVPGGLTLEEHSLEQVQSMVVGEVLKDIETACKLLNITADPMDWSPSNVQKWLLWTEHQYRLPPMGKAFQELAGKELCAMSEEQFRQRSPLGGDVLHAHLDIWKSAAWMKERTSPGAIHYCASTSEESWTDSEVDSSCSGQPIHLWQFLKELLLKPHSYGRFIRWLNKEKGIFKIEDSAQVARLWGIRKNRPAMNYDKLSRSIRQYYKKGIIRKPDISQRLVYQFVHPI
# How it was run: as §1
# [15] = biological target: T10, ETV7 (Homo sapiens, UniProt Q9Y603 1-341); conditions: protein: recombinant; tags: N-terminal GST; dsDNA, one strand shown
# T10 sequence: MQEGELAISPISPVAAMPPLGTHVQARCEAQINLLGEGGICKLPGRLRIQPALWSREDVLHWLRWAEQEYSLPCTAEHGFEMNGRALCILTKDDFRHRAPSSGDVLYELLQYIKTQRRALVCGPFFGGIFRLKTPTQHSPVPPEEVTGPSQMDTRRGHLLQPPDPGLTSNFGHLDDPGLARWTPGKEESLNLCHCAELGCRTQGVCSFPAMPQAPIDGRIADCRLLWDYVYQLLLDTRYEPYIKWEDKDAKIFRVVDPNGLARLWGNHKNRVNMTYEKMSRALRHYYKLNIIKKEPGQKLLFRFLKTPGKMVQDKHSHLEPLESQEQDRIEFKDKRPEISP
# How it was run: as §1
# [16] = biological target: T11, ELF5 (Homo sapiens, UniProt Q9UKW6-2 1-255); conditions: protein: recombinant; tags: N-terminal GST; dsDNA, one strand shown
# T11 sequence: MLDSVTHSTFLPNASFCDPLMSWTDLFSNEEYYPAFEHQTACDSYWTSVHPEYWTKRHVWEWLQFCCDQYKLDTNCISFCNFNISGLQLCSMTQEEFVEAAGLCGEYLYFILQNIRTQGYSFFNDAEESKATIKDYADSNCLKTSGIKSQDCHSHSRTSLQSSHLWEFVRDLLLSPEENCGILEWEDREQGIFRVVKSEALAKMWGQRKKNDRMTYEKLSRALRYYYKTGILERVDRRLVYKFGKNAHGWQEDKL
# How it was run: as §1
# [17] = biological target: T12, ETV3 (Homo sapiens, UniProt P41162-2 1-143); conditions: protein: recombinant; tags: N-terminal GST; dsDNA, one strand shown
# T12 sequence: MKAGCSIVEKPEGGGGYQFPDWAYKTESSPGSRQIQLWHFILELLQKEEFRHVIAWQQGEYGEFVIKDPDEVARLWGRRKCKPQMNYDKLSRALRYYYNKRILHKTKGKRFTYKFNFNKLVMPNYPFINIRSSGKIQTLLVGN
# How it was run: as §1
# [18] = biological target: ETV6 (Homo sapiens, UniProt P41212 1-452); conditions: protein: recombinant; tags: N-terminal GST; dsDNA, one strand shown
# Chain of ETV6 (P41212 whole entry): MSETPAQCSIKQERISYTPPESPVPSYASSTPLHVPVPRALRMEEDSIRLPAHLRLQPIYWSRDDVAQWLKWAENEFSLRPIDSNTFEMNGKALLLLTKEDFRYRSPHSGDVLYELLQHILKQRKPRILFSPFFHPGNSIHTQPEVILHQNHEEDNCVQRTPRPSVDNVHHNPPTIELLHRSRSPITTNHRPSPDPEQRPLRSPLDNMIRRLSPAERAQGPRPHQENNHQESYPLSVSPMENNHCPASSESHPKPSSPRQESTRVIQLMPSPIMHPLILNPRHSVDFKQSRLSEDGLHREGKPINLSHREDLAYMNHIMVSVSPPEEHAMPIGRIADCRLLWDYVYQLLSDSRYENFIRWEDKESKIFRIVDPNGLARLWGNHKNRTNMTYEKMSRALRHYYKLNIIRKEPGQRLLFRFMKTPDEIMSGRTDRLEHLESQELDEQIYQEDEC
# How it was run: as §1
sequence,measurement,setting,value
ATACAG,binding signal,[1],"1.14 fold enrichment (6-mer frequency, TF over GST control)"
same,binding signal,[2],"1.13 fold enrichment (6-mer frequency, TF over GST control)"
same,binding signal,[3],"1.02 fold enrichment (6-mer frequency, TF over GST control)"
same,binding signal,[4],"1.14 fold enrichment (6-mer frequency, TF over GST control)"
same,binding signal,[5],"1.18 fold enrichment (6-mer frequency, TF over GST control)"
same,binding signal,[6],"1.08 fold enrichment (6-mer frequency, TF over GST control)"
same,binding signal,[7],"1.24 fold enrichment (6-mer frequency, TF over GST control)"
same,binding signal,[8],"1.12 fold enrichment (6-mer frequency, TF over GST control)"
same,binding signal,[9],"1.02 fold enrichment (6-mer frequency, TF over GST control)"
same,binding signal,[10],"1.11 fold enrichment (6-mer frequency, TF over GST control)"
same,binding signal,[11],"1.16 fold enrichment (6-mer frequency, TF over GST control)"
same,binding signal,[12],"1.1 fold enrichment (6-mer frequency, TF over GST control)"
same,binding signal,[13],"1.17 fold enrichment (6-mer frequency, TF over GST control)"
same,binding signal,[14],"1.21 fold enrichment (6-mer frequency, TF over GST control)"
same,binding signal,[15],"1.18 fold enrichment (6-mer frequency, TF over GST control)"
same,binding signal,[16],"1.17 fold enrichment (6-mer frequency, TF over GST control)"
same,binding signal,[17],"1.18 fold enrichment (6-mer frequency, TF over GST control)"
same,binding signal,[18],"1.12 fold enrichment (6-mer frequency, TF over GST control)"

# — publication PMC7862700, “An all-to-all approach to the identification of sequence-specific readers for epigenetic DNA modifications on cytosine”
